Reference: PubChem BioAssay (NCI)
“And” between values parts separate entries of the source, which are not always exact repeats. Identical values can stand only once. Compounds without any hit were thinned out: in the full panel of roughly 83,000, 20% have a hit.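 Single-dose data. Exposure time 48 hours. Values below 10 considered active.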 The source made the active and inactive calls.

Each molecule was assayed on MCF7 breast (assay: NCI-60 one-dose screen, 48 h (100 = growth as untreated, 0 = no growth, -100 = all killed)). Details: 10 µM unless noted.

Compound	growth
C=C(C)C(=O)OC1CC2(C)OC(=CC2=O)C(C)CC2OC(=O)C(=C)C12 (stereo unspecified)	-77.3% [100 µM] (active)
COc1cc(Oc2c(C)c(Cl)c(OC)c(Cl)c2OC)c2c(c1Cl)COC2=O	-6.77% [100 µM] (active) and -26.7% [100 µM] (active)
C=C(C)C1CC2(C)C(C)CC(OC(=O)/C(C)=C\C)CC2C(OC(=O)/C(C)=C\C)C1O (stereo unspecified)	-15.7% [100 µM] (active) and -14.3% [100 µM] (active)
O=C(O)COc1cc(-c2ccccc2F)nc2cc3c(cc12)OCO3	86.4% [100 µM] (inactive) and 58% [100 µM] (inactive)
COC(=O)C(Cc1nc2ccccc2[nH]c1=O)C(=O)C(=O)Nc1cc(C(F)(F)F)ccc1Cl (stereo unspecified)	-91.8% [100 µM] (active) and 0% [100 µM] (active)
CC1C2(C)OC(=N)C(C#N)(C(c3cccc([N+](=O)[O-])c3)O2)C1(C#N)C#N (stereo unspecified)	98.4% [100 µM] (inactive)
COC(=O)C1CCC(=O)N1CN(C(C)=O)c1cccc(O)c1 (stereo unspecified)	90.1% [100 µM] (inactive) and 83.5% [100 µM] (inactive)
COc1cc(-c2nc(SC)nc3c2CCc2ccccc2-3)cc(OC)c1OC	19.3% [100 µM] (inactive) and 8.46% [100 µM] (active)
N#Cc1n[nH]n(-c2ccccc2)c1=O	95% [100 µM] (inactive) and 80.4% [100 µM] (inactive)
COC(=O)/C=C\C(C#N)(C#N)N=Cc1ccsc1	-73.8% [100 µM] (active) and -39.1% [100 µM] (active)
N#CC1(C#N)N[C@@H](c2ccsc2)[C@H]2C(=O)N(c3ccccc3)C(=O)[C@H]21	22.5% [100 µM] (inactive) and 12.4% [100 µM] (inactive)
CCCCCCCCCC(=O)CC(=O)c1c(O)cc(O)cc1O	-63.3% [75 µM] (active) and -13.9% [75 µM] (active)
C=CCNC1=C2C[C@@H](C)C[C@@H](OC)[C@@H](OC(=O)CCCN)[C@H](C)/C=C(\C)[C@@H](OC(N)=O)[C@H](OC)/C=C\C=C(/C)C(=O)NC(=CC1=O)C2=O	-82% [100 µM] (active) and -94.9% [100 µM] (active)
COc1cc(C)c2c(c1C=O)Oc1c(c(C)c(O)c3c1C(O)OC3=O)OC2=O (stereo unspecified)	1.49% [100 µM] (active) and 87.3% [100 µM] (inactive)
COc1ccc(-c2nc3ccccc3c(=S)n2OC(C)=O)cc1	8.58% [25 µM] (active) and -23% [25 µM] (active)
COc1cc2c(cc1-c1coc3cc(O)ccc3c1=O)OCO2	67.5% [100 µM] (inactive) and 58.5% [100 µM] (inactive)
O=C1CC(c2ccccc2)NCCCCN2CC(CN1)C(C(O)c1ccccc1)C2=O (stereo unspecified)	97.3% [100 µM] (inactive) and 76% [100 µM] (inactive)
C=C1C(=O)OC2/C=C(\CO)CC/C=C(\CO)CC(OC(=O)C(C)C)C12 (stereo unspecified)	-82.7% [100 µM] (active) and -70% [100 µM] (active)
CC1(C)S[C@H](CN)N[C@H]1C(=O)OC(c1ccccc1)c1ccccc1	-8.91% [100 µM] (active) and -100% [100 µM] (active)
NC(=O)CC1OC(=O)Cc2cc3c(c(O)c21)C(=O)c1c(O)cccc1C3=O (stereo unspecified)	30.4% [100 µM] (inactive)
CC(C)O/N=C/c1cc(NC(=S)OC(C)C)ccc1Cl	-77.4% [100 µM] (active) and 3.65% [100 µM] (active)
CCC1OC2(C)CC(C#N)(C#N)C1(C#N)C(=N)O2 (stereo unspecified)	39.8% [100 µM] (inactive)
Cc1cc2nn(C3CCCO3)nc2cc1C (stereo unspecified)	79.7% [100 µM] (inactive) and 92.9% [100 µM] (inactive)
NC1N=C(c2ccc(Cl)cc2)C2=C(N1)c1ccccc1CC2 (stereo unspecified)	13.4% [100 µM] (inactive) and -96.2% [100 µM] (active)
Cc1ccc(NC(=O)/C(=N\NC(N)=O)c2c(O)c3ccccc3[nH]c2=O)cc1	92.8% [100 µM] (inactive) and 85.4% [100 µM] (inactive)
CC(C)(C)c1cc(C2COC(=O)COCCOCC(=O)OCCOCCO2)cc(C(C)(C)C)c1O (stereo unspecified)	70.6% [100 µM] (inactive) and 74.1% [100 µM] (inactive)
